One assay has as its target TRMT1. In words: pooled miR-30 sensor sort-seq; sequence = guide strand. Conditions: shRNA.
TAGTACAGAGGCACGTCCGGGA had a sensor-assay potency score (higher = more potent) of -0.101.
Still for that read-out and setting: for TAGTCTCTGATAGTCGCTCCCG the value was -0.643; for TTGAGCTGGACATTCCGGCGTA, 0.567; for TCTCCTGGAACCTTGATCTGGA, -0.0549.
Same read-out and setting: then TTGTTCTGAAGCAGCCTGCGTC, with -0.663; and TCGTTTGCAACCACAGATCTGA, with -0.44; and TCATTGAGCTGGACATTCCGGC, with 0.0258.
The sequence TCGGTGACTGTCGTCTCCTGGA returned a sensor-assay potency score (higher = more potent) of -1.21.
Still for that read-out and setting: then TTGCGTGTCCTTCTCTCCTGGA, with -0.847.
Turning to TCTCTGATAGTCGCTCCCGTTT, the sensor-assay potency score (higher = more potent) was -1.66.

A further assay concerns the target TRO. Described as above. Conditions: shRNA.
Sequence TACACCACTAAAGCCAGCCGTG yielded a sensor-assay potency score (higher = more potent) of -1.01.
Turning to TAAAATGGCCACATCTCGCGGT, the sensor-assay potency score (higher = more potent) came to 0.238.
On to TTGAGCACACTGCCAAAGCTGG, for which the sensor-assay potency score (higher = more potent) is -0.914.
Same read-out and setting: for TTGGGTGTGTCCTTGGTCGTTC the value was 0.127; for TTAGTAATAGTCTTTATAGGGG, -0.72.
The sequence TTTCATCTTGCTAGTCTCGTGG yielded a sensor-assay potency score (higher = more potent) of 0.184.
Still for that read-out and setting: then TTGATGGGGATCTTTGTCTGGT, with -0.592.
Still for that read-out and setting: for TTGGTCAGCATTTGGAGTCTGG the value was 0.322; for TTCATCTTGCTAGTCTCGTGGT, 0.132.
Still for that read-out and setting: then TAGTATTAGATGCACTGCCAAA, with -1.27; and TAGTGCTCAGTGTACCACCAAA, with -1.66.
Turning to TTGAGTGCACTGCCAAAGCTGA, the sensor-assay potency score (higher = more potent) was -0.944.

(Values after the OligoGym collection.)
Note: reference of the scale not given here.
